The record followed here is ChEMBL document CHEMBL1961873, “Compounds: GSK PKIS; Assays: Nanosyn kinase panel” (2012).

Assay [1] has as its target Mitogen-activated protein kinase 3 (Homo sapiens) (UniProt P27361). To be noted: at 1 µM.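 Note: values are mean percent inhibition of MAPK3.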
Assay [2] addresses SRSF protein kinase 3 (Homo sapiens) (UniProt Q9UPE1). The conditions noted are these: at 0.1 µM.
Assay [3] shares this target. The conditions noted are these: at 1 µM.
In assay [4] the target is Mitogen-activated protein kinase 14 (Homo sapiens) (UniProt Q16539). The conditions noted are these: at 0.1 µM.
Chain of Mitogen-activated protein kinase 14 (Homo sapiens) (Q16539 whole entry): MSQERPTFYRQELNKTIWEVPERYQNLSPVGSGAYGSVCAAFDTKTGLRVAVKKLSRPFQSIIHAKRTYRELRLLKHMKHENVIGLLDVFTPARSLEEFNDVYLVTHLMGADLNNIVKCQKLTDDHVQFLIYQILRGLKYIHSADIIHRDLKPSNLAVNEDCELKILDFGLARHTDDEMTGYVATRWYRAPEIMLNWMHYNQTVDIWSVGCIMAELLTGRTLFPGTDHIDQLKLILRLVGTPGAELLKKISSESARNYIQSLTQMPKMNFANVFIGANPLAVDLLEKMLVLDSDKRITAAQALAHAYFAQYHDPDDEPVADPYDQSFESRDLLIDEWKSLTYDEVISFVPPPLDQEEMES
The target is the same in assay [5]. To be noted: at 1 µM.
In assay [6] the target is Mitogen-activated protein kinase 11 (Homo sapiens) (UniProt Q15759). The conditions noted are these: at 0.1 µM.
Chain of Mitogen-activated protein kinase 11 (Homo sapiens) (Q15759 whole entry): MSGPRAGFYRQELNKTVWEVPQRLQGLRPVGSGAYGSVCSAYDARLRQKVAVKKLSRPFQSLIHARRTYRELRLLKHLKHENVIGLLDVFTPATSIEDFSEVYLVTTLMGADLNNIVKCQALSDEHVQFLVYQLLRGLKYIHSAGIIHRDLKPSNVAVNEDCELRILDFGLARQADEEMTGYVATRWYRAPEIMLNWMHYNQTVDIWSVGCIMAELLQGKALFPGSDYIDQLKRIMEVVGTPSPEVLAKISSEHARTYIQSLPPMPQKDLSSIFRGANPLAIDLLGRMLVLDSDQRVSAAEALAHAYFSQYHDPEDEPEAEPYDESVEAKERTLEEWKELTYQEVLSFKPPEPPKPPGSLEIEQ
For assay [7] the target is unchanged. The conditions noted are these: at 1 µM.
The target of assay [8] is T1, Mitogen-activated protein kinase 13 (Homo sapiens) (UniProt O15264).
T1 sequence (whole entry): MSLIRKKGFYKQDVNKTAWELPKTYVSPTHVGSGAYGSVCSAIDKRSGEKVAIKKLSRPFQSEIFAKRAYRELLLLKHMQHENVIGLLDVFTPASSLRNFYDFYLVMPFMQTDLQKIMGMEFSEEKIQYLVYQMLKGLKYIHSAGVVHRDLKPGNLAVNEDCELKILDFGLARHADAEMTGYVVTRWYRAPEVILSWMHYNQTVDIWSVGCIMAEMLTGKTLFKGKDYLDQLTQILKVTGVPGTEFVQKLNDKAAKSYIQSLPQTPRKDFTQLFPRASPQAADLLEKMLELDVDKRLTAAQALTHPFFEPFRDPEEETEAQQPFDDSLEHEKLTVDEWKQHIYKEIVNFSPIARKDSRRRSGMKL
The conditions noted are these: at 0.1 µM.

Assay [9] addresses T1, Mitogen-activated protein kinase 13 (Homo sapiens). To be noted: at 1 µM.
The target in assay [10] is T2, Mitogen-activated protein kinase 12 (Homo sapiens) (UniProt P53778).
T2 sequence (whole entry): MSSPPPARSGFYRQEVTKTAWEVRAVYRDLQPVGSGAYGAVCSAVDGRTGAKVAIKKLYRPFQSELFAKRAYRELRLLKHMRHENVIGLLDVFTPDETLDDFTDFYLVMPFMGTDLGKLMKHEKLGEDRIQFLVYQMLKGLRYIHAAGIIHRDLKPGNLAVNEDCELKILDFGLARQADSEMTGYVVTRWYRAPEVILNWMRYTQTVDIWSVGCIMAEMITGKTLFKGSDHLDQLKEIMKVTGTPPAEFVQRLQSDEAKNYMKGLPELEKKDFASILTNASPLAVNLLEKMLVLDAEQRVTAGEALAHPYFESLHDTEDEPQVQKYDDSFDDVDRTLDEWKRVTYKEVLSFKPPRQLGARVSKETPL
To be noted: at 0.1 µM.

Assay [11] addresses T2, Mitogen-activated protein kinase 12 (Homo sapiens). To be noted: at 1 µM.
Assay [12] deals with SRSF protein kinase 1 (Homo sapiens) (UniProt Q96SB4). To be noted: at 0.1 µM.
Chain of SRSF protein kinase 1 (Homo sapiens) (Q96SB4 whole entry): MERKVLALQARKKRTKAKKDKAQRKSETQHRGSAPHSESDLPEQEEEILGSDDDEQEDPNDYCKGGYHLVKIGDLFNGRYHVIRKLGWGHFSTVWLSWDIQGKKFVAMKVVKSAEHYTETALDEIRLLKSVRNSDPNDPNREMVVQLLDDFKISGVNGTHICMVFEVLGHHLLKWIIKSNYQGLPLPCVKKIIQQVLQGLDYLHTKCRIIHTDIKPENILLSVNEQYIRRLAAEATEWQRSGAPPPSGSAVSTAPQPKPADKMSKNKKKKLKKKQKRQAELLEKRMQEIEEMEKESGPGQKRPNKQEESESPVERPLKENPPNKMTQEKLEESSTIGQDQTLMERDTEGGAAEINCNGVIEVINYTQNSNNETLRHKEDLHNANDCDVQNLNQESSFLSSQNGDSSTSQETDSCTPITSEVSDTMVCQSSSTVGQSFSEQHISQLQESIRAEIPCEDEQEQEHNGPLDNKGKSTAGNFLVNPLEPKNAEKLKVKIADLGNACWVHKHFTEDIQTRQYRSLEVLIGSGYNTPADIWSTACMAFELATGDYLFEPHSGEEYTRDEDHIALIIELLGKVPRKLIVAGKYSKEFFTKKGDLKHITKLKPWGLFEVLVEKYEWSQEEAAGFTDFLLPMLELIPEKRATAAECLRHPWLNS
For assay [13] the target is unchanged. The conditions noted are these: at 1 µM.
In assay [14] the target is Phosphatidylinositol 4,5-bisphosphate 3-kinase catalytic subunit alpha isoform (Homo sapiens) (UniProt P42336). The conditions noted are these: at 0.1 µM.
Chain of Phosphatidylinositol 4,5-bisphosphate 3-kinase catalytic subunit alpha isoform (Homo sapiens) (P42336 whole entry, canonical isoform): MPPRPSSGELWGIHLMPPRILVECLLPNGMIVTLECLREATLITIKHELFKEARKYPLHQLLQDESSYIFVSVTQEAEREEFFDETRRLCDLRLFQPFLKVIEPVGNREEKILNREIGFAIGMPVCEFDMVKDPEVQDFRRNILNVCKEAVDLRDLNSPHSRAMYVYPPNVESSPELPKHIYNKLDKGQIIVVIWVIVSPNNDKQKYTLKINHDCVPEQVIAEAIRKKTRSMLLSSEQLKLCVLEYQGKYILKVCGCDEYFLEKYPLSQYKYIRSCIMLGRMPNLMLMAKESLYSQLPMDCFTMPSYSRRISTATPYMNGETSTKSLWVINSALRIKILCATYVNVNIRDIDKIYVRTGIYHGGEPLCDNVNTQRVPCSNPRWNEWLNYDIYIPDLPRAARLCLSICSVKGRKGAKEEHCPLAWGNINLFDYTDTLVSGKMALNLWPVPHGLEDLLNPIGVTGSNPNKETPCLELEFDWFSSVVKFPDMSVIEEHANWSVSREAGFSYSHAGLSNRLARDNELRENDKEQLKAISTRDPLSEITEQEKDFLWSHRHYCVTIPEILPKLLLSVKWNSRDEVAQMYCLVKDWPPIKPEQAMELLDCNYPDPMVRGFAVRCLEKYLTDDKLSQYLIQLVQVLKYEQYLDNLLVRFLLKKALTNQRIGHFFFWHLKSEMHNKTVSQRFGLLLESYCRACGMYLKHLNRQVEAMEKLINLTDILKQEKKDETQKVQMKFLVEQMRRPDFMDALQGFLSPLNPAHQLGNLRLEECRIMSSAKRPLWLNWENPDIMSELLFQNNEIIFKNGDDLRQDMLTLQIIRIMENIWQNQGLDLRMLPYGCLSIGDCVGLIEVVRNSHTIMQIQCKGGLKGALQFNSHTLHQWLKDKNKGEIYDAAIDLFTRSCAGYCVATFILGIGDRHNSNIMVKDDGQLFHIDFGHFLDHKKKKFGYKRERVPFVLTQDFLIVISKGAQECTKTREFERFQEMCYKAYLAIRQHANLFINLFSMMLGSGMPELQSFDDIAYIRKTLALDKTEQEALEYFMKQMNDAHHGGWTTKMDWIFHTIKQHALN
Assay [15] shares this target. To be noted: at 1 µM.
Assay [16] concerns the target T3, Phosphatidylinositol 4,5-bisphosphate 3-kinase catalytic subunit delta isoform (Homo sapiens) (UniProt O00329).
T3 sequence (whole entry): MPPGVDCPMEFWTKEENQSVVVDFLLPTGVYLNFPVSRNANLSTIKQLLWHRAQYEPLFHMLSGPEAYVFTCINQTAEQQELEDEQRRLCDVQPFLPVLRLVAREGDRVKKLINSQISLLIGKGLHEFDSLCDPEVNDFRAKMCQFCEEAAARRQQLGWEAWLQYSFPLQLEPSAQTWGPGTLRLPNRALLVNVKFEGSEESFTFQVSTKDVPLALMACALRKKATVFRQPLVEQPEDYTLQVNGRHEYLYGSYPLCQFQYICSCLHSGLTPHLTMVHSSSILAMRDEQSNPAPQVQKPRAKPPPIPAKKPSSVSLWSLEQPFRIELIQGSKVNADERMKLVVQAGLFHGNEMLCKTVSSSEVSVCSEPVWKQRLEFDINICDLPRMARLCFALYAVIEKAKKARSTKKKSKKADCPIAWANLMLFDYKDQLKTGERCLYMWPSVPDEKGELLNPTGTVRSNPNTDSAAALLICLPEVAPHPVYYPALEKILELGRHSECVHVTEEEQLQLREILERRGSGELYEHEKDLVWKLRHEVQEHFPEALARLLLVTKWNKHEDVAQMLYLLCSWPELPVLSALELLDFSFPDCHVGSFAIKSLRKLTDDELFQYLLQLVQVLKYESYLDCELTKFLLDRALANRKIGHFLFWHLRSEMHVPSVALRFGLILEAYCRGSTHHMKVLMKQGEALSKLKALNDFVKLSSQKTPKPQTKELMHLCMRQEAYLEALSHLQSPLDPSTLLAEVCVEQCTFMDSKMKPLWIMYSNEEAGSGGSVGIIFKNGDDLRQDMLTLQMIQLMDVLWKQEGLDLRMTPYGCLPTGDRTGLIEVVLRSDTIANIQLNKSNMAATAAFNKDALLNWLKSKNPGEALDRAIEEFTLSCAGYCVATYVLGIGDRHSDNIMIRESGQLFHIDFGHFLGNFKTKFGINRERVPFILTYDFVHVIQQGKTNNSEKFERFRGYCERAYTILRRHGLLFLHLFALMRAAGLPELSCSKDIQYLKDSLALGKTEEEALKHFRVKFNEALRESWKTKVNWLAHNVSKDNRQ
To be noted: at 0.1 µM.

The target of assay [17] is T3, Phosphatidylinositol 4,5-bisphosphate 3-kinase catalytic subunit delta isoform (Homo sapiens). The conditions noted are these: at 1 µM.
For assay [18], the target named is Phosphatidylinositol 4-kinase beta (Homo sapiens) (UniProt Q9UBF8). To be noted: at 0.1 µM.
Chain of Phosphatidylinositol 4-kinase beta (Homo sapiens) (Q9UBF8 2-816 limits assumed): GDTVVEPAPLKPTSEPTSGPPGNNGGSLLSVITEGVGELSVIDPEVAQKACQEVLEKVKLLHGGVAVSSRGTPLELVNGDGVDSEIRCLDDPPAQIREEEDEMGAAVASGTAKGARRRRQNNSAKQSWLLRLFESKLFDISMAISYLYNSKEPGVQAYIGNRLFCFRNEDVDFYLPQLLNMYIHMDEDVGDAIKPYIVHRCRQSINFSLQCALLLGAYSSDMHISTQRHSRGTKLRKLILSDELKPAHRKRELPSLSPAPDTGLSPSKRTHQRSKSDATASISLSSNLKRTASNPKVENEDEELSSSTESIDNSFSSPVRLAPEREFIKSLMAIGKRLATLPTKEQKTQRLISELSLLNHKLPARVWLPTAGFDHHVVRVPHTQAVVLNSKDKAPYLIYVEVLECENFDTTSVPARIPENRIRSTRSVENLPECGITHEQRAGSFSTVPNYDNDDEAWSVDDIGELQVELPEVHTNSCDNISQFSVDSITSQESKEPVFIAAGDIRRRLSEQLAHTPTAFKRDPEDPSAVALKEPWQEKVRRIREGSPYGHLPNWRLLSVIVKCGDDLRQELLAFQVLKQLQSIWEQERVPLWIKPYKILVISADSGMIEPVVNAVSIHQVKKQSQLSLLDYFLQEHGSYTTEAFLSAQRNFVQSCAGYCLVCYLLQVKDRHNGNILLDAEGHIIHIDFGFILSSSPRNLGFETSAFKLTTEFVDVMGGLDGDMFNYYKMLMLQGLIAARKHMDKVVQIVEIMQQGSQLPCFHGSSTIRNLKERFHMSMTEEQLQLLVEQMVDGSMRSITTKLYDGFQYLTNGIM
Assay [19] has the same target. To be noted: at 1 µM.
For assay [20], the target named is Sphingosine kinase 1 (Homo sapiens) (UniProt Q9NYA1). The conditions noted are these: at 0.1 µM.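 Note: mean percent inhibition of SPHK1 activity, measured within the GSK PKIS screening panel.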
Chain of Sphingosine kinase 1 (Homo sapiens) (Q9NYA1 whole entry): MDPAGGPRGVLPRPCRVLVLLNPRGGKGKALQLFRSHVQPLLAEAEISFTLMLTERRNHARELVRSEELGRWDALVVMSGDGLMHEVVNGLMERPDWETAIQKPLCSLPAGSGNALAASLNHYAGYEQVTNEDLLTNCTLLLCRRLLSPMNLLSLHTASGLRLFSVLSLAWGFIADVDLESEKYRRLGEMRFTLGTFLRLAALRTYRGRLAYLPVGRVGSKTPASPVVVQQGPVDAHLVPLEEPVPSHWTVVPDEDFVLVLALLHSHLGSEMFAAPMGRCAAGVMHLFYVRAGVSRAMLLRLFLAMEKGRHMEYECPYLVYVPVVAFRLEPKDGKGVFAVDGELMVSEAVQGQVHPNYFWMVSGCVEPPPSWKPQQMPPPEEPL

Values joined by “and” are separate entries in the source; they are usually repeats but may differ in a detail not shown here. Identical values can stand only once.

Chain of SRSF protein kinase 3 (Homo sapiens) (Q9UPE1 whole entry): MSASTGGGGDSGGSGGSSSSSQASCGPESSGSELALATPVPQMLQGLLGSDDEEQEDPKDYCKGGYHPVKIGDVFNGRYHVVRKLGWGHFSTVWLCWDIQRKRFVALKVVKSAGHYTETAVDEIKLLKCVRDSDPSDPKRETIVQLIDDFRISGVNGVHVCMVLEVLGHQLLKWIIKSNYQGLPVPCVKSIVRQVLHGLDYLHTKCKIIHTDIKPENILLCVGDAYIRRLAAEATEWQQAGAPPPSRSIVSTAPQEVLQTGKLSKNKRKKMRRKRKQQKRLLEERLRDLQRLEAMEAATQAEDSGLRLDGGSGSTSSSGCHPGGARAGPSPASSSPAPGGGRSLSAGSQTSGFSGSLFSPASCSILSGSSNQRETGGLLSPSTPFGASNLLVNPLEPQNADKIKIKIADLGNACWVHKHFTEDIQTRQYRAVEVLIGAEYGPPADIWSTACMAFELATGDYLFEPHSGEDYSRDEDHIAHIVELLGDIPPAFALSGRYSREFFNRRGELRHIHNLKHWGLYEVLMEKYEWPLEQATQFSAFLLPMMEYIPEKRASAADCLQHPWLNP
Chain of Mitogen-activated protein kinase 3 (Homo sapiens) (P27361 whole entry): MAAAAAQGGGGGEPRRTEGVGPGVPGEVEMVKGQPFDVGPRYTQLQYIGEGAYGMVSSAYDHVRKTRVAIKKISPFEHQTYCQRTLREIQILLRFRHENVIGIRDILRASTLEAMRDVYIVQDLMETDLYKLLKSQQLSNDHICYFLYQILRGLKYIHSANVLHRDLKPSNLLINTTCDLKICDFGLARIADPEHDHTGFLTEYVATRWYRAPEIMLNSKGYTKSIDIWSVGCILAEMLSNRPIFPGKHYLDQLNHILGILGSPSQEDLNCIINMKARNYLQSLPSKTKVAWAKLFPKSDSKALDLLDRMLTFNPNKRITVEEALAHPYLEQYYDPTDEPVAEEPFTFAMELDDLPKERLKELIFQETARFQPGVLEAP

As usually defined, the inhibition is the change of the read-out against control, counted positive when it falls. Turning to `CN1CCC(C(=O)Nc2n[nH]c3nc(-c4ccc(O)cc4)c(Br)cc23)CC1`, the inhibition in assay [1] is 6.59% and 1.2%; in assay [2], -1.97% and -1.1%; in assay [3], -0.76% and -0.97%; in [4], 1.69% and 4.12%; in [5] it was 13% and 10.5%; in assay [6] it was 4.89% and 2.05%. Moreover, the inhibition is 17.5% and 8.93% in assay [7]; 2.74% and 2.79% in [8]; 13.7% and 11.6% in [9]; 4.48% and 2.47% in [10]; 7.35% and 7.26% in assay [11]; -0.9% and -1.12% in assay [12]. Besides, the inhibition is 0.97% and -0.81% in assay [13]; 4.19% and 1.14% in assay [14]; 2.06% and 2.14% in assay [15]; 1.92% and 0.51% in assay [16]; 1.89% and 0.99% in assay [17]; 2.14% in assay [18]. In addition, the inhibition was -0.62% and 1.07% in assay [19]; 1.72% and 4.51% in [20].
On to `CCn1c(-c2nonc2N)nc2cncc(C(=O)NCCNC)c21`, for which the inhibition in assay [1] was 5.7%; in [2] it was -3.21%; in assay [3], -0.69%; in assay [4] it was 7.83%; in assay [5], 6.55%; in assay [6] it was 4.08%. In addition, the inhibition was 3.55% in assay [7]; 5.75% in assay [8]; 5.07% in assay [9]; 3.86% in assay [10]; 4.44% in assay [11]; -1.97% in [12]. Besides, the inhibition is -2.66% in assay [13]; 4.3% in assay [14]; 2.53% in assay [15]; 0.31% in assay [16]; 1.82% in [17]; 1.26% in assay [18]. The inhibition in assay [19] stood at 0.69%; in assay [20], 0.59%.
With `CN(C)CCNC(=O)Nc1ccc(N(C)c2ccnc(Nc3ccc(CS(C)(=O)=O)cc3)n2)cc1`, the inhibition was 1.29% in assay [1]; 1.45% in assay [2]; -2.85% in assay [3]; 2.66% in assay [4]; 7.04% in [5]; 2.16% in [6]. The inhibition is 2.52% in assay [7]; 1.99% in [8]; 3.74% in [9]; -0.76% in assay [10]; 2.24% in assay [11]; -1.44% in assay [12]. Besides, the inhibition in [13] is -2.68%; in assay [14], 2.6%; in [15], 3.13%; in [16] it was 2.63%; in assay [17], 5.9%; in assay [18], 2.65%. The inhibition in assay [19] was determined as 15.7%; in [20], 0.26%.
For `COc1ccc2ncn(-c3cc(O[C@H](C)c4ccccc4C(F)(F)F)c(C(N)=O)s3)c2c1`, the inhibition was 0.26% in [1]; -1.14% in assay [2]; -0.79% in [3]; -5.71% in assay [4]; 0.3% in assay [5]; -0.35% in assay [6]. Also, the inhibition is 0.3% in assay [7]; -0.27% in [8]; -1.08% in assay [9]; 0.21% in assay [10]; -0.21% in [11]; -0.66% in assay [12]. For the same compound, the inhibition in assay [13] is -1.2%; in assay [14], 0.29%; in assay [15], 4.81%; in [16] it was 2.14%; in assay [17], 12.2%; in [18], -1.47%. In addition, the inhibition in assay [19] is 1.85%; in [20], -1.01%.
Turning to `CS(=O)(=O)Nc1ccc(-c2cc(-c3ccccc3)cc(C(N)=O)c2N)cc1`, the inhibition in [1] is 2.24%; in [2], -1.51%; in assay [3], -0.01%; in assay [4], 1.19%; in assay [5], 0.84%; in assay [6] it was 1.8%. Moreover, the inhibition in assay [7] is 0.17%; in [8] it was 1.96%; in assay [9], 0.64%; in [10], 0.99%; in [11] it was 1.43%; in [12] it was -1.01%. Also, the inhibition in assay [13] was -1.76%; in assay [14], 3.24%; in [15], 3.21%; in assay [16], 3.22%; in [17] it was 3.77%; in [18], 0.42%. For the same compound, the inhibition in assay [19] is -0.01%; in assay [20] it was -1.73%.
Consider `CNC(=O)c1ncccc1Nc1nc(Nc2cc3c(cc2OC)CCCN3C(=O)CN(C)C)nc2[nH]ccc12`, for which the inhibition was found to be 1.38% in assay [1]; 0.37% in assay [2]; 0.84% in assay [3]; 4.75% in assay [4]; 8.76% in assay [5]; 4.41% in assay [6]. In addition, the inhibition in assay [7] was 4.4%; in [8], 8.55%; in assay [9] it was 5.64%; in [10] it was 1.94%; in [11], 2.94%; in [12] it was -1.98%. For the same compound, the inhibition in assay [13] was -0.43%; in [14], 3.55%; in assay [15], 1.58%; in assay [16] it was 1.46%; in assay [17], 4.15%; in [18], -2.24%. The inhibition in assay [19] was 1.56%; in assay [20] it was 3.95%.
For the compound `COc1cccc(Nc2nccc(-c3cnn4ncccc34)n2)c1`, the inhibition in [1] was 13.1%; in assay [2], -0.05%; in [3], 0.66%; in assay [4], 5.7%; in assay [5], 9.35%; in assay [6] it was 4.7%. Moreover, the inhibition was 7.72% in assay [7]; 5% in assay [8]; 15.2% in [9]; 1.36% in assay [10]; 9.23% in assay [11]; -0.98% in assay [12]. The inhibition in assay [13] is 4.98%; in [14], 3.25%; in [15] it was 17%; in assay [16], 3.95%; in [17], 19.1%; in [18], -0.93%. The inhibition in assay [19] amounted to 11.1%; in assay [20], 0.27%.
